Screening results: PubChem, National Center for Advancing Translational Sciences (NCATS)
ELG1 genotoxic = inducers of genotoxicity in HEK293T ELG1-luciferase cells. HEK293T ELG1-luciferase reporter, luminescence, 16 h. AID 504466. actives 1.3% (n = 330,000). Potency, µM (titrated, usually from 46 µM), inactives show at the top dose activity change, positive = activation, usual class: activators; also: % of control where 0% means no effect; nearly all actives have a fitted effect of over 60% in size
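16 hr compound incubation (37 °C, 5% CO2) of HEK293T cells carrying luciferase-tagged ELG1; luciferase then measured by ONE-Glo luminescence after 30 min at RT.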
NPC1 promoter act = activators of NPC1 promoter. Potency, µM (highest dose often 9.22 µM), for inactives: top-dose activation, usual class: activators. AID 485313. actives 2.4% (n = 320,000). Huh7 NPC1 promoter luciferase reporter, 24 h; also: % of control where 0% means no effect; nearly all actives have a fitted effect of over 60% in size
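Huh7 reporter cells (NPC1 promoter driving luciferase) are dosed with compound for 24 h at 37 °C, 5% CO2; luciferase detection reagent is then added and luminescence measured after 10 min at ambient temperature.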
SMN2 splice enh = enhancers of SMN2 splice variant expression; actives 2.8% (n = 210,000); Potency, µM (doses to about 46.1 µM), for inactives: at the highest dose activity change, positive = activation, most hits filed as activators; HEK293 SMN2-luciferase splicing reporter, luminescence, 30-36 h; AID 1458; also: % of control where 0% means no effect; nearly all actives have a fitted effect of over 55% in size
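HEK293 cells carry an SMN2 […]–luciferase reporter in which exon 7 inclusion puts luciferase in frame. Cells were plated 10-12 h before compound addition, then incubated 30-36 h at 37C. ONE-Glo luminescence was read; sodium butyrate at 4.5 mM final served as control.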
Rab9 promoter act = activators of Rab9 promoter; Potency, µM (top dose mostly 9.22 µM), inactives show top-dose activation, negative = inhibition, usual class: activators; AID 485297; actives 2.8% (n = 320,000); Huh7 Rab9 promoter-luciferase reporter, luminescence, 24 h; also: % of control where 0% means no effect; nearly all actives have a fitted effect of over 60% in size
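Luminescence read-out: Huh7 cells stably expressing Rab9-luciferase, treated 24 h with compound at 37 °C, then lysed with luciferase reagent for 10 min at ambient before reading.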
KinaseGlo FLuc = Kinase-Glo luciferase inhibition (counter-screen). Potency, µM (doses to about 38.3 µM), for the others: at the top dose activity change, negative = inhibition, most hits filed as inhibitors. Kinase-Glo luciferase, ATP luminescence, 8 min. Q27757. actives 0.28% (n = 200,000); also: % is scaled to controls: 0 for no effect and ±100 for the full control effect; nearly all actives have a fitted effect of over 60% in size
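Compounds were added to a substrate mix at pH 7.2 (50 mM imidazole, 10 uM ATP, within the enzyme's linear range), followed by Kinase-Glo detection reagent; luminescence was measured after 8 minutes at ambient temperature.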
FLuc counter = inhibits or activates purified firefly luciferase, miR-21 counter-screen. P08659. purified FLuc, Km substrates, luminescence inhibition. Potency, µM (titrated, usually from 57.5 µM), for the others: top-dose activity change, negative = inhibition, usual class: inhibitors. actives 6.9% (n = 360,000);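 also: plate controls were vehicle for no effect and reference inhibitor for full effect; nearly all actives have a fitted effect of over 55% in size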
Target sequence (P08659 whole entry, looked up): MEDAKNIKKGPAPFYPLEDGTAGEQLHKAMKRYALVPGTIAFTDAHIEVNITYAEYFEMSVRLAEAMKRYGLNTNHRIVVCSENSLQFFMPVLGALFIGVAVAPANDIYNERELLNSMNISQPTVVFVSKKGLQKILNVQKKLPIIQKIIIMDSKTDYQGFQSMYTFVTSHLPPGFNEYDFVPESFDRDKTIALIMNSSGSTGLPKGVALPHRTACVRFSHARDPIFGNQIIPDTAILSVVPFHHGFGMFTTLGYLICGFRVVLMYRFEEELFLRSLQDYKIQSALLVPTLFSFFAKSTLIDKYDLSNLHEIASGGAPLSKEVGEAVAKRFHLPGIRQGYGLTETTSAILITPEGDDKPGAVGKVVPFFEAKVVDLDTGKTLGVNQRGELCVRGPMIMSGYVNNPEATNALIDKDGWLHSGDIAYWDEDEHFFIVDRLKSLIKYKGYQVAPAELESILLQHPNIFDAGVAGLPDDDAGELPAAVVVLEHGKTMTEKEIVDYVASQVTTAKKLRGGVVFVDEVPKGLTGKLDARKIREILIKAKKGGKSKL
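Biochemical qHTS of compounds, final roughly 60 µM downward over six points, against 10 nM purified firefly luciferase using Km concentrations of substrates (10 uM D-luciferin, 10 uM ATP) in Tris acetate pH 7.5 buffer; luminescence output.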
* marks the source's active call; other numbers are inactive results; ? = inconclusive; . = no result shown; [ ] = remark or other dose. In the library only some 7.5% were active in any assay of this set; here they are far more common. Calls follow the shape of the dose curve; as a rule, active = well fitted curve in the direction sought with a large enough effect; inconclusive = small, poorly fitted or top-dose-only effect, or another doubt; inactive = no such curve, though single readings can be large; an effect the other way counts as inactive or inconclusive. Potency is read from the fitted curve at half-maximal effect.

SMILES	ELG1 genotoxic	NPC1 promoter act	SMN2 splice enh	Rab9 promoter act	KinaseGlo FLuc	FLuc counter
CC(=O)c1ccc(NC(=O)c2cc(-c3ccc(Cl)c(Cl)c3)on2)cc1	.	.	6%	.	.	4%
CN(Cc1ccccc1)C(=O)c1cc(-c2cccc(Cl)c2)on1	.	.	1%	.	.	?
Cc1nc(NC(=O)c2ccccc2)sc1C	?	1.8µM*	.	1.8µM*	.	?
O=C(O)c1cc(O)c2c(c1)[C@H]([C@H]1c3cc(C(=O)O)cc(O)c3C(=O)c3c(O[C@@H]4OC(CO)C(O)C(O)C4O)cccc31)c1cccc(O[C@@H]3OC(CO)C(O)C(O)C3O)c1C2=O (some centres not stated)	.	.	-17%	.	-20%	.
Cc1cccc(-c2ncc(CN3CCCC(CO)(Cc4ccccc4C)C3)cn2)c1 (configuration not stated)	-5%	1%	.	1%	.	-7%
O=C(O)CCn1cc(C2CC(c3ccccc3)=NN2c2ccccc2)c(-c2ccccc2)n1 (configuration not stated)	-2%	-1%	0%	10%	-1%	19µM*
O=C(Nc1ccccc1)Nc1csc2ccccc12	17%	?	.	?	.	12µM*
C[C@H](NC(=O)OC(C)(C)C)C(=O)N/N=C/c1cccc2nccnc12	1%	1%	.	-3%	.	5%
O=C(COC(=O)c1cc2ccccc2o1)c1ccccc1	?	-2%	-7%	-2%	-8%	6µM*
COCOc1cc(OC)ccc1C(=O)/C=C/c1ccc2c(c1)OCO2	.	.	12%	.	-6%	.
COC(=O)COc1ccc(NC(=O)c2ccco2)cc1	3%	-1%	.	3%	.	24µM*
CC(C)(C)NC(=O)NC(=O)CSc1nnc(COc2ccccc2Cl)o1	-3%	-2%	13%	-7%	-6%	17µM*
O=C(NC1=NCCS1)c1cccc(NC(=O)c2ccco2)c1	0%	11%	3%	2%	-1%	?
Oc1c(C(c2ccc(Cl)cc2)N2CCOCC2)sc2nc(-c3ccco3)nn12 (configuration not stated)	.	.	.	.	.	-19%
CCC(C)NC(=O)Cn1c(=O)n(-c2ccc(Cl)c(Cl)c2)c(=O)c2c(C)c(C(=O)N(CC)CC)sc21 (configuration not stated)	.	.	.	.	.	0%
CN1CCN(c2ccc(-c3cccc(NC(=O)COc4ccc(Cl)cc4Cl)c3)nn2)CC1	0.65µM*	?	.	?	.	0.48µM*
CN1OC(COC(=O)c2ccccc2)CC1c1ccccc1 (configuration not stated)	3%	?	-13%	8%	-4%	6.7µM*
O=C(COC(=O)Cc1ccc(Cl)cc1)Nc1c(F)cccc1F	1%	-7%	6%	-1%	-5%	3%
c1ccc(Cc2nnc3sc(-c4ccncc4)nn23)cc1	-6%	1%	-4%	-4%	2%	-2%
COc1ccccc1Nc1nnc(SCC(=O)c2cc(C)n(CC3CCCO3)c2C)s1 (configuration not stated)	-4%	-4%	-18%	-5%	-9%	?
CCCc1ccc(-c2ccc(F)c(N)c2)nc1	?	0.5µM*	0.71µM*	0.4µM*	?	0.3µM*
Clc1ccc(C2[C@H]3CN(Cc4cccnc4)[C@H](c4ccccc4)C34CC2(c2cccnc2)C4)cn1 (some centres not stated)	-4%	0%	-9%	-2%	-1%	0%
COc1cc(/C=C/C(=O)NC(=O)c2ccccc2O)ccc1OC(C)=O	?	?	.	?	.	3µM*
COC(=O)c1cc(NC(=O)Nc2cccc(Cl)c2)ccc1Cl	-10%	12%	-7%	9%	0%	30µM*
O=C(/C=C/c1ccccc1)Nc1nc(-c2cccs2)ns1	.	.	.	.	.	0%
SMILES	ELG1 genotoxic	NPC1 promoter act	SMN2 splice enh	Rab9 promoter act	KinaseGlo FLuc	FLuc counter
COc1ccc(N(CC(=O)Nc2cc(C)ccc2C)S(=O)(=O)c2ccccc2[N+](=O)[O-])c(OC)c1	-1%	-5%	-15%	-18%	3%	-14%
Oc1oc(-c2ccccc2)nc1C=NCc1ccccc1	21µM*	?	9%	25%	4%	17µM*
NC(=O)c1ccc(NC(=O)COC(=O)CNC(=O)c2sc3ccccc3c2Cl)cc1	1%	-2%	.	-9%	.	6.7µM*
Cc1c(-c2ccccc2)n(-c2ccc(Cl)cc2)c2nc3c(c(=O)n(C)c(=O)n3C)n12	.	.	.	.	.	5%
COc1ccc(CCCC(=O)Nc2ccccc2F)cc1	?	19%	15%	?	1%	13µM*
O=C(CSc1nnc(NC(=O)c2c(F)cccc2F)s1)Nc1ccc(F)cc1	19%	?	.	2.2µM*	-1%	-4%
COc1cc(C)c(C(=O)Oc2cc(C)c(C(=O)O)c(O)c2)c(O)c1	5%	-2%	.	7%	.	19µM*
COc1cccc(C(=O)C2CN(c3ccccc3)CC2c2ccc(Cl)cc2)c1 (configuration not stated)	-8%	1%	-26%	-6%	-1%	19µM*
CCCC/C=C/C(NC(=O)Oc1cccc(C(F)(F)F)c1)c1ccccc1 (configuration not stated)	.	.	-15%	.	0%	.
O=C(Nc1nc2c(s1)COc1ccccc1-2)c1cccs1	0%	16%	-18%	10%	0%	13µM*
CN1CCN(c2ccc(NC(=O)c3ccc(-c4ccc(Br)cc4)o3)cc2)CC1	-2%	1%	-63%	6%	-1%	?
O=C(O)c1ccc2c(=O)n3c(nc2c1)/C(=C/c1cccc(Cl)c1Cl)CCCC3	2%	-2%	5%[1.84 µM]	-2%	-4%	3%
CC1CCC/C(=C\Nc2ccc(C(=O)O)c(O)c2)C1=O (configuration not stated)	?	3.5µM*	.	3.5µM*	.	11µM*
CN(C)CCN(Cc1ccco1)C(=O)c1cc2c(s1)-c1ccccc1OC2	.	.	-5%	.	.	5%
CCOP(=O)(OCC)C(O)c1cc(OC)c(OC)c(OC)c1 (configuration not stated)	3%	0%	3%	1%	2%	-2%
COCc1cc(C)nc2c1C(=O)NC(c1ccc(F)cc1)N2Cc1ccccc1 (configuration not stated)	.	.	.	.	.	-5%
Cc1ccc2nc(-c3ccc(NC(=O)CSCC(=O)O)cc3)sc2c1	?	4µM*	.	2.8µM*	.	1.7µM*
Cc1ccc(-c2nsc3c(N4CCC(C(N)=O)CC4)ncnc23)cc1	?	1.6µM*	-16%	2.8µM*	-2%	1.5µM*
Cc1cccc(C(=O)NNC(=O)c2ccc(Cl)cc2)c1O	9.2µM*	?	16µM*	?	0%	11µM*
CCOc1ccc(CNC(=O)c2ccc3c(c2)nc2n3CCOC2)cc1	.	.	.	.	.	-13%
COc1cccc(NC(=O)CSc2nnc(-c3ccc(C)cc3)o2)c1	10µM*	17%	16µM*	?	1%	-2%
Cc1c(C(=O)Nc2nc(-c3ccccn3)cs2)oc2ccccc12	-1%	16%	.	7%	.	9.5µM*
O=C(CN1C(=O)/C(=C/c2ccc(Cl)cc2)SC1=S)NC1C=CS(=O)(=O)C1 (configuration not stated)	1%[9.26 µM]	-7%	.	1%	.	-7%
